# Compound activity from PubChem BioAssay.
# Lmaj promast = reduces viability of Leishmania major promastigotes; inhibition, % at 10 µM; AID 1063; 200,000 compounds, 9% hits; resazurin fluorescence viability; in the data active = inhibition above about 50%;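 also: promastigotes grown with compound for 44 hours at 28 °C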
# CHOP inh = CHOP inhibition in unfolded protein response | CHO-K1 CHOP-promoter luciferase, tunicamycin-induced, 15-18 h | 220,000 compounds, 3.8% hits | inhibition, % at 10 µM;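 active = compounds that reduced the stress-induced luciferase reporter signal by more than about 70% of percent inhibition, limit read from the data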;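 also: 0% = tunicamycin plus vehicle and 100% = wells without tunicamycin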
# Arbovirus anti = antivirals against arbovirus infection | arbovirus infection cell-based antiviral screen | inhibition, % at 10 µM | 200,000 compounds, 0.37% hits | AID 1251; in the data active = inhibition above about 30%
# WT yeast gro inh = growth inhibition of WT yeast, mitochondrial fusion screen; mitochondrial fusion phenotypic screen, WT strain; inhibition, % at 10 µM; 190,000 compounds, 2.1% hits; in the data active = inhibition above about 58%; tested in S. cerevisiae
# Numbers without * were called inactive; . = not tested or not shown. An excerpt weighted towards active compounds, which were near 12% of everything screened.
SMILES,Lmaj promast,CHOP inh,Arbovirus anti,WT yeast gro inh
CC(C)[C@H](Nc1ccc(S(=O)(=O)N2CCOCC2)cc1[N+](=O)[O-])C(=O)OCC(N)=O,51*,24,-3,-5
O/C(=C\c1nc2ccccc2nc1/C=C(\O)c1ccccc1)c1ccccc1,98*,-52,-7,74*
Cc1noc(C)c1COC(=O)[C@@H](NC(=O)c1ccccc1)C(C)C,-7,4,4,-4
COc1ccc(/C(C)=N/NC(=S)Nc2cc(C)ccc2C)cc1,13,45,1,67*
COc1ccc(OC)c(C(=O)Cn2c3[n+](c4ccc(C(F)(F)F)cc42)CCCCC3)c1,99*,-7,0,7
Cc1ccc2oc(=O)n(CCOc3ccccc3C)c2c1,4,28,0,6
Cc1c(C(=O)Nc2nnc(SCc3ccccc3Cl)s2)cccc1[N+](=O)[O-],74*,78*,-4,6
C/C(=N\NC(=O)c1ccc(CN2CCOCC2)cc1)c1cccc([N+](=O)[O-])c1,8,22,4,-2
CCOCCCNCc1ccc(OC)c(OC)c1,80*,4,1,6
c1csc(CNCCCN2CCOCC2)c1,-6,29,1,-15
O=C(NNc1cc(C(F)(F)F)nc2ccccc12)Nc1cccc(Cl)c1,.,13,.,.
Cc1ccc(-c2nc3ncccc3o2)cc1NC(=O)CC(C)C,92*,-2,4,-25
COc1cc(NS(=O)(=O)c2ccc(C)cc2)c2ncccc2c1,99*,.,-38,2
S=C(c1cn(Cc2ccc(Br)cc2)c2ccccc12)N1CCOCC1,39,5,6,48
CCC(=O)Nc1ccc(S(=O)(=O)N2CCOCC2)cc1,2,13,5,3
CCCCN(C)Cc1c(O)ccc2c(-c3ccccc3)cc(=O)oc12,65*,17,11,14
O=C(Nc1cccc(NC(=O)c2ccco2)c1)c1ccc2c(c1)OCCO2,51*,-7,-4,24
CC(C)(C)NCc1ccc(OCc2cccs2)cc1,100*,0,-10,-15
CC(C)c1nc2sc3c(NCc4ccco4)ncnc3c2c2c1COC(C)(C)C2,33,78*,5,37
C/C(=N\NC(=O)C1(C)CC1(Br)Br)c1cccc(NC(=O)C(C)(C)C)c1 (centres undefined),60*,-12,-5,-12
N#Cc1c(NC(=O)CSC2=NCCS2)sc2c1CCCC2,14,45,-8,7
CS(=O)(=O)c1ccc2nc(NC(=O)c3cccc(NS(=O)(=O)c4ccc(F)c(F)c4)c3)sc2c1,-6,8,65*,-8
COc1ccccc1C(=O)N1CCN(C(=O)COc2cccc(C)c2)CC1,-3,-18,18,-8
Cc1csc(=Nc2cccnc2)n1CC1CCCCC1,3,39,5,73*
COc1ccc(N(C(=O)CS(=O)CC(=O)Nc2ccc(F)cc2)C(C(=O)NC2CCCCC2)c2cccs2)cc1 (centres undefined),-4,56,-11,7
SMILES,Lmaj promast,CHOP inh,Arbovirus anti,WT yeast gro inh
O=C1c2ccccc2C(O)(c2ccccc2)N1c1ccncc1 (centres undefined),.,2,.,.
CCn1cc(C2=NOC(C(=O)Nc3cc(C)nn3-c3ccccc3)C2)c(C)n1 (centres undefined),-8,26,-3,10
Cc1cc(C)cc(NC(=O)CSc2ncc(S(=O)(=O)c3ccccc3)c(=O)[nH]2)c1,53*,27,1,-2
CCCCN1C2=C(C(=O)CCC2)C(c2ccc(Cl)c(Cl)c2)C2=C1c1ccccc1C2=O (centres undefined),5,45,-2,67*
Cc1nn(-c2ccc(C(=O)Nc3nnc(C4CC4)s3)cc2)c(C)c1Cl,-13,73*,8,-4
CCOc1ncccc1C(=O)Nc1cccc(Cl)c1Cl,-2,32,-2,-9
Cc1ccc(SCc2nc(N)nc(Nc3ccccc3C)n2)cc1C,11,31,-2,40
CCCC[n+]1c(-c2ccc(Cl)cc2Cl)csc1Nc1ccccc1,23,53,-9,68*
Nc1nnc(SCC(=O)Nc2sc3c(c2C(=O)c2ccccc2)CCCC3)s1,57*,26,9,5
CC(C)C(=O)N1CCC(CN=CC2=C(O)CC(C)(C)CC2=O)CC1,-3,-6,3,-7
COc1ccc(N=C2SC(CC(=O)Nc3ccc(OC)cc3OC)C(=O)N2C)cc1 (centres undefined),44,21,-9,-2
CCOC(=O)C1(CCOc2ccccc2)CCN(Cc2ccc(NC(C)=O)cc2)CC1,87*,10,-33,-13
O=C(Nc1nc(-c2cc(Cl)sc2Cl)cs1)c1ccc(Br)s1,1,18,2,31
O=C(CSc1nnnn1-c1ccccc1)N1N=CCC1c1ccccc1 (centres undefined),-3,-12,-9,3
CCCN(CCC)CCNC(=S)Nc1ccc2nc3n(c(=O)c2c1)CCCCC3,11,4,-17,6
CCN(CC)C(=O)CSc1nc2cc3c(cc2c(=O)n1Cc1ccc(OC)cc1)OCO3,9,-10,-3,-7
CN1CCN(c2cc3c(c4c2[nH]c2ccccc24)C(=O)CC(C)(C)C3)CC1,95*,37,-27,20
Cc1nc(NC(=O)c2ccccc2)sc1-c1csc(Nc2cccc(F)c2)n1,30,-5,-28,80*
O=C(Nc1cccc(C(F)(F)F)c1)c1ccccc1NC(=O)C1CCCCC1,57*,94*,-4,1
O=C1S/C(=C/c2ccc(N3CCOCC3)o2)C(=O)N1Cc1c(F)cccc1Cl,85*,56,-2,0
O=C1C2C3C=CC(CNS(=O)(=O)c4ccccc4)(O3)C2C(=O)N1c1ccc(Cl)cc1 (centres undefined),-7,35,11,-28
CCOc1ccc(-c2n[nH]c(C)c2-c2ccccc2OC)c(O)c1,16,87*,0,11
CCCCCCCCNc1ncnc2ccccc12,77*,81*,-45,69
COc1cc(CNCc2cccnc2)ccc1OCC(=O)NC(C)(C)C,92*,6,-2,0
O=C(CSc1nc2ccccc2c(=O)n1CCCN1CCOCC1)c1c[nH]c2ccccc12,53*,7,-8,-10
SMILES,Lmaj promast,CHOP inh,Arbovirus anti,WT yeast gro inh
Cc1ccc2c(c1)CCCN2C(=O)c1ccco1,-5,6,-5,2
Cc1ccc(-n2ncc3c(N4CCCC4)ncnc32)c(C)c1,35,-23,0,6
COC(=O)c1c(NC(=O)CSc2nnc3ccccn23)sc2c1CCC2,56*,37,-5,11
CC1CN(CC(O)COc2ccc(C(=O)c3ccccc3)cc2)CC(C)O1 (centres undefined),79*,38,-2,-12
c1ccc(Cn2ncc3ccccc32)cc1,-8,20,7,-2
Cc1cc(/C=N/O)c(C)n1-c1ccc(Br)cc1,6,20,3,0
COc1cc(/C=N/Nc2nc(C)cc(C)n2)ccc1OC(=O)c1ccco1,51*,9,2,-28
CC(C)N1CCN(Cc2ccc(-c3ccccc3Cl)o2)CC1CCO (centres undefined),49,13,-17,15
COC(=O)c1ccc(NC(=O)NC2CCCCC2)cc1,52*,-12,5,-2
O=C(/C=C/c1ccc(Cl)cc1Cl)Nc1cccc(S(=O)(=O)NC2=NCCCCC2)c1,51*,5,-3,7
CCOc1ccc(NC(=O)/C=C/c2ccccc2)c([N+](=O)[O-])c1,-3,4,1,-11
